Here are results for 18 compounds from PubChem BioAssay (Tox21).

A short description of assay [1]: qHTS assay for small molecule agonists of the p53 signaling pathway (AID 651631; calls by dose curve; further: nearly all actives have a fitted effect of over 15% in size; further: potency means the concentration at half of the fitted maximal effect). The gist of the method: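 Read-out is beta-lactamase FRET fluorescence measured 2 h after substrate addition at room temperature, in HCT-116 cells with a p53 response element-driven reporter exposed to compounds for 16 h at 37 °C.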
A general note: Quantitative high-throughput screening tests each substance at several concentrations.

The nature of assay [2]: qHTS assay for small molecules that induce genotoxicity in human embryonic kidney cells expressing luciferase-tagged ATAD5 (AID 651632). Further: nearly all actives have a fitted effect of over 15% in size. Further: potency means the concentration at half of the fitted maximal effect. The method in brief: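 Luminescent reporter readout, HEK293T ATAD5-luc line: 16 hr drug exposure (37C, 5% CO2) followed by Amplite, 30 min RT.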
The nature of assay [3]: qHTS assay for small molecule agonists of the p53 signaling pathway - cell viability (AID 651633; calls by dose curve; further: nearly all actives have a fitted effect of over 30% in size; further: potency means the concentration at half of the fitted maximal effect). The method in brief: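 p53RE-bla cells were treated with compound for 16 hours at 37 C. Cytotoxicity was then measured as CellTiter-Glo luminescence after 30 min at room temperature.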
A short description of assay [4]: qHTS assay for small molecules that induce genotoxicity in human embryonic kidney cells expressing luciferase-tagged ATAD5 - cell viability (AID 651634; calls by dose curve; further: nearly all actives have a fitted effect of over 25% in size; further: potency means the concentration at half of the fitted maximal effect). The method in brief:
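Viability read: CellTiter-Fluor fluorescence, 30 min at 37C. Cells: HEK293T, luciferase-tagged ATAD5. Exposure: 15.5 hr, 37C, 5% CO2, compound or DMSO vehicle.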

A short description of assay [5]: qHTS assay for small molecule disruptors of the mitochondrial membrane potential - cell viability (AID 720634; calls by dose curve;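 further: human HepG2 liver cancer cells; series mostly up to about 83 µM; nearly all actives have a fitted effect of over 20% in size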). The gist of the method: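 HepG2, 1 hr compound, 37 C. ATP luminescence via CellTiter-Glo, 30 min RT, same well as m-MPI.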
Assay [6] is described as follows: qHTS assay for small molecule disruptors of the mitochondrial membrane potential (AID 720635). Further: potency means the concentration at half of the fitted maximal effect. The method in brief: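 HepG2 cells exposed to compound 1 hr at 37C, then Mito-MPS dye 30 min. Ratio read of aggregate (540/590 nm) versus monomer (490/535 nm) fluorescence.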
Assay [7] is described as follows: qHTS assay to test for compound auto fluorescence at 590 nm (red) in HepG2 cells (AID 720674). The method in brief:
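Seeding: 2,000 HepG2 cells/well, MEM/10% FBS, overnight 37 C. Dosing: compound vs DMSO. Incubation: 1 hr, 37 C, 5% CO2. Read: fluorescence 540 ex/590 em, Rose Bengal sodium as red reference.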

Assay [8] is described as follows: qHTS assay to test for compound auto fluorescence at 535 nm (green) in HepG2 cells (AID 720675).
Assay [9] in a line: qHTS assay to test for compound auto fluorescence at 460 nm (blue) in HEK293 cells (AID 720678). The method in brief: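 Measured: blue fluorescence (Ex 405/Em 460 nm) of compound-treated HEK293 cells, incubated overnight at 37C with 5% CO2 and scaled to triamterene equivalents.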
The nature of assay [10]: qHTS assay to test for compound auto fluorescence at 590 nm (red) in HEK293 cells (AID 720679). The method in brief: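 Using HEK293 cells at 2,000 per well, the screen added 23 nL of each compound after cell attachment and incubated overnight (37C, 5% CO2). The plate reader then captured red-label fluorescence, Ex/Em 540/590nm.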

SMILES strings stand for the structures. Records with an inconclusive call do not appear. Active and inactive are the calls of the source. Unless noted, the call rests on the fitted dose curve; in most records, active means well fitted curve in the direction sought with a large enough effect in the repeat runs; inconclusive means weak or mixed curves; inactive means no such curve, though single readings can be large; an effect the other way counts as inactive or inconclusive.

Turning to `Nc1nc(NC2CC2)c2ncn([C@@H]3C=C[C@@H](CO)C3)c2n1`, the Potency result in assay [1], in assay [3], in assay [4], in assay [5], in assay [6] and in assay [8] was “inactive” in each case. Also, the Potency result in assay [9] was “inactive”. For the same compound, the Potency in assay [2] was 13.3 µM (active). The compound was called inactive in [7] and in assay [10].

Take `CCC1OC(=O)C[C@@H](O)[C@H](C)[C@@H](O[C@@H]2O[C@H](C)C[C@H](N(C)C)[C@H]2O)[C@@H](CC=O)C[C@@H](C)C(=O)/C=C/[C@]2(C)OC2C1C` (stereo not given in full): the Potency in assay [1] is 29.8 µM (active). The Potency entry in [2], in [3], in assay [4], in assay [5], in assay [6] and in assay [8] was “inactive” throughout. In addition, the Potency result in [9] was “inactive”. Also, the outcome in assay [7] and in assay [10] was inactive.

For `NC(=O)C1c2ccccc2CCc2ccccc21`, the Potency entry in assay [1], in assay [2], in assay [3], in assay [4], in assay [5] and in [6] was “inactive” each time. In addition, the Potency result in assay [8] and in [9] was “inactive” in each case. Also, the compound was called inactive in assay [7] and in assay [10].

As to `CCCCCCCCCC(=O)NO`, the Potency result in assay [1], in assay [2], in assay [3], in assay [4], in [5] and in assay [6] was “inactive” in each case. Also, the Potency entry in assay [8] and in [9] was “inactive” throughout. Moreover, the compound was classed as inactive in assay [7] and in assay [10].

Consider `CCc1ncnc2cc(OC)c(OC)cc12`, for which the Potency result in assay [1], in assay [2], in assay [3], in assay [4], in assay [5] and in [6] was “inactive” in each case. Besides, the Potency entry in assay [8] and in assay [9] was “inactive” each time. For the same compound, the compound was classed as inactive in [7] and in assay [10].

`C=C1[C@H](CO)[C@@H](O)C[C@@H]1n1cnc2c(=O)[nH]c(N)nc21`: the Potency entry in assay [1], in assay [2], in [3], in assay [4], in assay [5] and in assay [6] was “inactive” in each case. Also, the Potency entry in assay [8] and in assay [9] was “inactive” in each case. The compound was classed as inactive in [7] and in assay [10].

On to `COc1ccc(/C=C/C(=O)O)cc1`, for which the Potency entry in [1], in [2], in [3], in [4], in assay [5] and in [6] was “inactive” each time. Moreover, the Potency result in assay [8] and in assay [9] was “inactive” each time. For the same compound, the compound was classed as inactive in assay [7] and in [10].

Regarding `CC(C)NCC1CCc2cc(CO)c([N+](=O)[O-])cc2N1` (stereo not given), the Potency result in assay [1], in assay [2], in assay [3], in [4], in assay [5] and in assay [6] was “inactive” throughout. Besides, the Potency result in [8] and in [9] was “inactive” each time. Besides, the result in assay [7] and in assay [10] was inactive.

As to `O=C(O)c1cc(=O)c2c3nc4ccccc4oc-3cc(=O)c2[nH]1`, the Potency entry in [1], in assay [2], in [3], in assay [4], in assay [5] and in assay [8] was “inactive” throughout. In addition, in [9], the Potency result was “inactive”. For the same compound, the Potency in [6] was 21.1 µM (active). The outcome in [7] and in [10] was inactive.

With `Oc1ccc(Cl)c2c1CCC2`, the Potency entry in [1], in assay [2], in assay [3], in assay [4], in assay [5] and in assay [8] was “inactive” throughout. Further, the Potency entry in assay [9] was “inactive”. Besides, the Potency in assay [6] is 24.8 µM (active). Besides, the call in assay [7] and in assay [10] was inactive.

As to `CC(C)C[C@@H](NC(=O)[C@@H](O)[C@H](N)Cc1ccccc1)C(=O)O`, the Potency result in assay [1], in [2], in assay [3], in [4], in assay [5] and in assay [6] was “inactive” throughout. Further, the Potency result in [8] and in assay [9] was “inactive” in each case. Further, the call in [7] and in [10] was inactive.

On to `N[C@H](C(=O)O)[C@@H]1CC(Cl)=NO1`, for which the Potency in assay [1] is 2.98 µM (active); in assay [3], 13.3 µM (active). Moreover, the Potency entry in [2], in [4], in [5], in [6], in assay [8] and in assay [9] was “inactive” each time. Also, the call in assay [7] and in [10] was inactive.

`CCCCCCCCCCCCCCCCCCOCC(COP(=O)([O-])OCC[N+](C)(C)C)OC` (stereo not given): the Potency entry in assay [1], in [2], in assay [3], in assay [4], in assay [5] and in [6] was “inactive” in each case. Moreover, the Potency entry in assay [8] and in assay [9] was “inactive” each time. Moreover, the compound was called inactive in [7] and in assay [10].

As to `CC(=O)OCC(=O)[C@@]1(O)CC[C@H]2[C@@H]3CCC4=CC(=O)CC[C@]4(C)C3=CC[C@@]21C`, the Potency result in [1], in assay [2], in assay [3], in assay [4], in assay [5] and in assay [6] was “inactive” throughout. Further, the Potency result in [8] and in assay [9] was “inactive” each time. Also, the call in assay [7] and in assay [10] was inactive.

Take `CC(C)c1ncc([N+](=O)[O-])n1C`: the Potency entry in [1], in assay [2], in assay [3], in assay [4], in [5] and in assay [6] was “inactive” throughout. For the same compound, the Potency result in assay [8] and in assay [9] was “inactive” each time. Further, the result in assay [7] and in [10] was inactive.

For the compound `C=C1C(=C/C=C2\CCC[C@]3(C)[C@@H]([C@H](C)CCCC(C)C)CC[C@@H]23)C[C@@H](O)C[C@@H]1O`, the Potency was 29.8 µM (active) in assay [1], 29.8 µM (active) in assay [3], 23.7 µM (active) in assay [4] and 29.8 µM (active) in [6]. Further, the Potency entry in [2], in assay [5], in [8] and in [9] was “inactive” in each case. Besides, the call in [7] and in assay [10] was inactive.

For `COC1[C@@H](O[C@@H]2O[C@H](C)[C@@H](O[C@H]3C[C@@](C)(O)[C@H](OC(=O)CC(C)C)[C@H](C)O3)[C@H](N(C)C)[C@H]2O)[C@@H](CC=O)C[C@@H](C)[C@@H](O)/C=C/C=C/C[C@@H](C)OC(=O)C[C@H]1OC(C)=O` (stereo not given in full), the Potency result in assay [1], in assay [2], in assay [3], in assay [4], in [5] and in assay [6] was “inactive” throughout. Further, the Potency entry in assay [8] and in [9] was “inactive” each time. For the same compound, the outcome in assay [7] and in [10] was inactive.

Take `C=CC1=C(C(=O)O)N2C(=O)[C@@H](NC(=O)/C(=N/OCC(=O)O)c3csc(N)n3)[C@H]2SC1` (stereo in doubt): the Potency entry in assay [1], in assay [2], in assay [3], in assay [4], in assay [5] and in [6] was “inactive” in each case. The Potency result in assay [8] and in assay [9] was “inactive” in each case. Further, the outcome in assay [7] and in assay [10] was inactive.
